Common to all, as to type: functional
Test [1] concerns the target Solute carrier family 2, facilitated glucose transporter member 1 (Homo sapiens) (UniProt P11166). The experiment in a line: ST_JUDE_LEISH: Cytotoxicity at 2uM final concentration against transgenic Leishmania Mexicana promastigotes LmGLUT1 that are glucose transport deficient and complemented with the human glucose transporter GLUT1. Activity is measured by DNA content using SYBR green in vitro.

Test [2] deals with Hexose transporter 1 (Plasmodium falciparum) (UniProt O97467). The experiment in a line: ST_JUDE_LEISH: Cytotoxicity at 2uM final concentration against transgenic Leishmania Mexicana promastigotes LmPfHT that are glucose transport deficient and complemented with the Plasmodium falciparum hexose transporter. Activity is measured by DNA content using SYBR green in vitro.
For test [3], the target named is Glucose transporter (Leishmania mexicana) (UniProt O61059). The experiment in a line: ST_JUDE_LEISH: Cytotoxicity at 2uM final concentration against transgenic Leishmania Mexicana promastigotes LmGT2 that are glucose transport deficient and complemented with the L. Mexicana glucose transporter 2. Activity is measured by DNA content using SYBR green in vitro.

The values below come from ChEMBL document CHEMBL3433997, “St. Jude Leishmania screening dataset” (2016).

Chain of Solute carrier family 2, facilitated glucose transporter member 1 (Homo sapiens) (P11166 whole entry): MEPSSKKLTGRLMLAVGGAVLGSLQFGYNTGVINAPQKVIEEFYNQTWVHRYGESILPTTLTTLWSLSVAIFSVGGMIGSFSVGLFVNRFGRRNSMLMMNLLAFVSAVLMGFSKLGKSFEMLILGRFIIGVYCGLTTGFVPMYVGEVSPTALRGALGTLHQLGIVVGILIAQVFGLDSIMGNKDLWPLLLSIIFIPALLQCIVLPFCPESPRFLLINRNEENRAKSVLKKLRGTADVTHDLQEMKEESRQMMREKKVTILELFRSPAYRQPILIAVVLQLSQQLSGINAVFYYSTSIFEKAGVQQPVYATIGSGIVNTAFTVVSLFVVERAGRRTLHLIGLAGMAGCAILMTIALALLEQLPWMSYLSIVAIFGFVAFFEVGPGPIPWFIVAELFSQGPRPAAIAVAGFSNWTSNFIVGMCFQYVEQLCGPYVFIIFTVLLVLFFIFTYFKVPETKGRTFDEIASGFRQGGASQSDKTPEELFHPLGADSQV

For the molecule `O=[N+]([O-])c1cccc(NC(=S)N2CCCN(Cc3ccc(Cl)cc3Cl)CC2)c1`, the inhibition in test [1] came to 2.36%; in test [2], 3.32%; in test [3], 3.01%.
For the molecule `Cc1[nH]c(C)c(-c2ccc(OCc3cccc(C(F)(F)F)c3)nc2)c(=O)c1Br`, the results for the inhibition in test [1], in test [2] and in test [3] were 44.5%, 64.4% and 35%, respectively.
As to `NC1=NC(c2ccccc2)(c2ccccc2)C(=O)N1CCCCc1ccccn1`, the inhibition is -0.54% in test [1], -0.95% in test [2] and -2.5% in test [3].
Taken in the same sequence, the figures for `COc1cccc(C(=O)Nc2nc3c(s2)CCN(Cc2ccccc2N2CCNCC2)CC3)c1` were 12.3%, 13.7% and 10.7%.
The corresponding values for `COc1cc(Nc2nccc(N3CCC(NC(=O)c4cccc(NC(C)=O)c4)C3)n2)cc(OC)c1OC` (configuration not stated) are 0.31%, 0.55% and -0.85%.
Turning to `O=C(Nc1ccc(C(F)(F)F)cc1)c1ccc(S(=O)(=O)NCC2CCCN(CC3CCCCC3)C2)cc1` (configuration not stated), the inhibition in test [1] is 2.94%; in test [2] it was 2.24%; in test [3], 1.65%.
The corresponding values for `Cc1nc(Nc2ccc(F)cc2)nc(N2CCc3ccccc3C2C)c1CO` (configuration not stated) are 5.38%, 7.38% and 1.5%.
Taken in the same sequence, the figures for `COc1ccc(-n2nc(C(=O)NCc3ccccc3OC)c3ccccc3c2=O)cc1` were 8.08%, 6.04% and 2.98%.
The corresponding values for `Cn1cccc1CCNCc1ccc(-c2cccc(-c3nc4ccccc4[nH]3)c2)cc1` are 3.79%, 3.07% and 2.55%.
For the molecule `COc1ccc(-c2ccc(NC(=O)c3cccc(C#N)c3)cc2)cc1CN1CCCN(C)CC1`, the inhibition is 4.08% in test [1], 2.42% in test [2] and -0.48% in test [3].
The corresponding values for `COc1cccc(-c2ccc3c(-c4cccc(NC(C)=O)c4)cnc(N)c3c2)c1` are 5.41%, 4.32% and 3.78%.
The corresponding values for `Cc1cccc(C)c1CNc1cccc(-c2nc(C)c(C)[nH]2)c1` are 5.39%, 4.77% and 1.97%.
Taken in the same sequence, the figures for `O=C(/C=C/c1cc(C(F)(F)F)ccc1F)NCCCCCN1CCC(c2c[nH]c3ccccc23)CC1` were 0.77%, 1.47% and 0.28%.
In the case of `CC1(C)S(=O)(=O)CC(O)CS1(=O)=O`, the inhibition in test [1] turned out to be 3.87%; in test [2], 3.02%; in test [3] it was 2.49%.
Taken in the same sequence, the figures for `O=S(=O)(NCCN1CCCC1)c1cccc(-c2cccc(CNCc3ccsc3)c2)c1` were -0.74%, -0.16% and 1.71%.
Taken in the same sequence, the figures for `COC(=O)c1c(C#N)c(OC)cc(O)c1CSC[C@H](Nc1nc(-c2ccc([N+](=O)[O-])cc2)cs1)C(=O)NCCN1CCCCC1` were -1.73%, 0.29% and -0.42%.
`COc1ccccc1C1CCN(CCCCNC(=O)c2ccc(/C=C/c3cc(Cl)cc(Cl)c3)cc2)CC1`: the inhibition was 2.68% in test [1], 2.81% in test [2] and 1.77% in test [3].
Taken in the same sequence, the figures for `CCN(CC)CCCNc1cc[n+]([O-])c2cc3ccccc3cc12` were -0.82%, -2.45% and -1.63%.
For the molecule `COc1cc(C2NCC3(CCOCC3)c3cc4c(cc32)OCCO4)cc(OC)c1OC` (configuration not stated), the inhibition worked out at 10.2% in test [1], 6.69% in test [2] and 7.63% in test [3].
The corresponding values for `COc1ccc(CNCc2ccc(-c3ccc(CNCCc4ccccc4)cn3)cc2)cn1` are 0.68%, -0.51% and 1.46%.
Taken in the same sequence, the figures for `CCNC(=O)c1ccc2c(c1)c(C)c(C)n2Cc1ccc(F)cc1` were 0.6%, -0.64% and 1.15%.
The corresponding values for `O=C(NCc1ccccn1)C(c1cc2ccccc2o1)N1CCN(C(c2ccccc2)c2ccccc2)CC1` (configuration not stated) are 0.6%, 2.14% and 2.55%.
As to `COc1cccc(CCc2cccc(CNC(C)=O)c2)c1`, the values for the inhibition in test [1], in test [2] and in test [3] were 5.81%, 4.65% and 5.68%, respectively.
Consider `CS(=O)(=O)CCNCc1cccc(-c2ccc3c(Nc4ccc(Oc5ccccc5)cc4)ccnc3c2)c1`, for which the inhibition in test [1] was 0.35%; in test [2] it was -0.06%; in test [3], 1.33%.

The term inhibition denotes the change of the read-out against control, counted positive when it falls.
